Source: the supplement of paper PMC11417369
The full ranking holds about 25,000 sequences; the median of “ln(normalized median fluorescence intensity)” is about 9.3, and the highest 2% start at about 10. The sample holds the highest values, similar sequences and a random draw of the others, so the mix is not that of the screen.

test system: PF3D7_0420300 AP2 domain 1 (GST-tagged); test: gcPBM binding intensity (ln(normalized median fluorescence intensity)); higher = stronger DNA binding
How it was run: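 GST-tagged P. falciparum DNA-binding domains produced in E. coli were incubated for 1 h on an Agilent 4 × 180k array of primer-extended double-stranded 36-bp intergenic genomic probes with negative controls. Binding intensity is the highest Masliner-normalised natural-log median intensity across replicate spots of either probe orientation, with bound protein detected by Alexa488 anti-GST antibody at 488 nm.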

| Sequence | gcPBM binding intensity (ln) |
| --- | --- |
| CGCGCACACGGACACACACACACACGGATATAAATA [CACACA_site7102] | 10.2 |
| TAGTAGTTATCACTAACATGCAATAATATTATTTAA [TGCATGCA_site161] | 9.08 |
| AAAAGGAACAGACACACACACATATATAAATATGTA [CACACA_site7656] | 9.97 |
| AATATTTATTTTATATGTACATAATTTATTTTTAAT [XGTACX_site776] | 9.26 |
| TATAAATAGAGGAAGCGTACATATATATATATATAT [XGTACX_site4993] | 9.34 |
| TAAATACAAAAATGCACACGAAAAGTAATATATATA [CACACA_site6151] | 9.64 |
| TATATAAATGGACACACACACACCTTATAATTATTA [CACACA_site6093] | 10.2 |
| CAACATTTGAAACACACACACATACAAACAAACAAA [CACACA_site3306] | 10.2 |
| TTATATATAATATATACACACACATGTATATATAAA [CACACA_site8603] | 9.45 |
| AAAACAAATAGACACGCACACAAAAAAAAAAAAAAA [CACACA_site801] | 9.33 |
| TACAGACATAGACACACACACACGCATAAAAAAAAA [CACACA_site6820] | 10.1 |
| TACATACACGGACACACACACATATATATATATATA [CACACA_site5883] | 9.95 |
| AAAAAAAAAAAACACACACACAAATACAAATGGTAA [CACACA_site1720] | 10.1 |
| TGTTCTTTGTTCAGCGCATGTAAAATAAAATAAAAT [TGCATGCA_site629] | 9.04 |
| TGTATCCACATATGTACACACATATATCTGTATATG [CACACA_site5668] | 9.51 |
| TTTTCATTAAGATACTTATAATAGTTTATTAGTAAA [CACACA_negctrl_site586] | 8.77 |
| TATACTCATGGACACACACACATACACAGACATACA [CACACA_site5024] | 9.92 |
| AATATAAAAATATAAAAACACACGTAAAAAAATTTA [CACACA_site3399] | 9.73 |
| TTTTTTTTTTTTAATTAACACACATAAATATATATA [CACACA_site9077] | 9.11 |
| AAAAATCATTTAAGAACACACAAATATTTCCATTAA [CACACA_site1488] | 9.35 |
| AAAAAAAAAAAAAACACACACATACAGACAAAAATG [CACACA_site83] | 10.1 |
| CAAAAAAAATTATACACACACACACCGATATATATA [CACACA_site4719] | 10.2 |
| CAAAAGGATAGGCACACACACACACCGATATATATA [CACACA_site8685] | 10.2 |

| Sequence | gcPBM binding intensity (ln) |
| --- | --- |
| ATGTTATAAAATATATGTACATATTTATATAAAATA [XGTACX_site5766] | 9.14 |
| ATATATATGTATAATCGTACAGTTAACGTATTCTTA [XGTACX_site5649] | 9.26 |
| AGGAATATCGAAAACTGTACTTGTATGTTTCATAAA [XGTACX_site6143] | 9.02 |
| ATATAACTCAAGGGCACACATATACCTTTCCTTTTT [CACACA_site4390] | 9.5 |
| CTTATATATACATATACACACACACCCATATATATA [CACACA_site8705] | 10.1 |
| CATAAATACATACATACACACATATATATATATATA [CACACA_site2106] | 9.5 |
| AAAAAAAAAAAACACACACACAATAGTATATAAATC [CACACA_site956] | 10.3 |
| ATATATTTTATTCCTATATATATATATATATATATA [GTGCAC_negctrl_site556] | 9.27 |
| AAAATTTTCTTTTTATGTACACATAATTTTACCGGA [XGTACX_site5276] | 9.18 |
| AAACTTGACGGACACACACACACATATATAAAAAAA [CACACA_site4577] | 10 |
| TTTTCAAAATAATATTATATCAAATGCTAAAAAGAA [TGCATGCA_negctrl_site588] | 8.96 |
| CAAACCCACGGACACACACACACAAAAATGATTAAA [CACACA_site5365] | 9.93 |
| ACATGTAAATTTACATGTACATGTAACACTTAATAT [XGTACX_site4575] | 9.39 |
| AATACATACACAAATACACACACAAATACATACACA [CACACA_site8134] | 10.1 |
| CAATCAAATGGACACACACACACCTAAACATAAAAG [CACACA_site5524] | 10.2 |
| CTTACCAAAAGACACACACACACAAGATATATAAAT [CACACA_site6964] | 10.2 |
| CACAAATATATACATACACACATATATACACATATA [CACACA_site8024] | 9.86 |
| CATTTATTTTTGTTCTGTACATAAAGATGAACAAAA [XGTACX_site6797] | 8.81 |
| TGCTTATATCTTATAATATTTATACATCATAATAAG [CACACA_negctrl_site629] | 9.17 |
| AAAAAAATAATAAAAAGTACAAAATGTAGAAAATGT [XGTACX_site5018] | 9.91 |
| ATATTATTATTAGTTTCACACATTTAATGAAACTAA [CACACA_site5677] | 9.03 |
| ATAATATGAAAACACACACACACACTAGAAAAAAAA [CACACA_site5153] | 10.3 |
| AGAAATATATCTATTTGTCCGTATATTCATATTTAT [XGTACX_site8427] | 9.4 |

| Sequence | gcPBM binding intensity (ln) |
| --- | --- |
| TATGTACACCCATATACACACCTCTATAATATATAT [CACACA_site4563] | 9.67 |
| AACACGCGCGGACACACACACACACCCACATATATA [CACACA_site5252] | 10.4 |
| GCAAAATAAAGAAGCACACAAAAATGAAATATATAT [CACACA_site3651] | 9.59 |
| ACAAAAAAAAAAAAAAAAAGAAGAATATATCTATAT [CACACA_negctrl_site759] | 9.16 |
| AAAAAGAAAAAACTTACACACATATATACCCCCATG [CACACA_site4463] | 10.2 |
| TATTCCCCCAAACACACACACACACCCACATACCAC [CACACA_site2304] | 10.3 |
| AAAAAAAACAGACACACACACACATATACATACATA [CACACA_site2665] | 10.2 |
| CAAAAAAACAAACACACACACACACCGATATATATA [CACACA_site9218] | 10.2 |
| AACATACAGAAACACACACACACACCCACACCCACA [CACACA_site493] | 10.3 |
| AATGTGTAGACACGCACACACAAAAAAATATTTATA [CACACA_site7384] | 9.6 |
| AAAAAAATTCTTGGCGCACACACTTTAAAAATTAAA [CACACA_site597] | 9.24 |
| AAAAAAAAAAAAAACACACACACAAGAGTATATAAA [CACACA_site6580] | 9.99 |
| AAATATATACTACCGATGCACTAAATATAAACACAT [GTGCAC_site9777] | 9.67 |
| TATAAATTTATAAATAGTACATATATTTATATATAT [XGTACX_site6433] | 9.07 |
| TATAATAATCCACAAGCACACACACCCACATATATA [CACACA_site8343] | 9.93 |
| ATAAATATAGGACACACACACATATTATATATATAT [CACACA_site5658] | 10.1 |
| CATACAGACGAACACACACACATATAAATATAAATA [CACACA_site6443] | 9.91 |
| AAAGAAATAAGGTGCACACATATACAGATATATATA [CACACA_site4399] | 9.66 |
| AAGGGAAAATAATAAAAGAAAAAGAAAAAAAAAAAA [CACACA_negctrl_site1518] | 9.21 |
| TCATTCATATGTTACACACACACACCCACATAAAAA [CACACA_site3245] | 10.1 |
| TATACACCCAGACACACACACACACCCAAAAAAAAA [CACACA_site497] | 10 |
| AGAAAAGAGAAATGGGCACACACACCCATATTATAT [CACACA_site8433] | 9.66 |
| AGTATATAAAATACTGTATCGATGGGGGAGGGCGCA [CACACA_negctrl_site1612] | 10 |

| Sequence | gcPBM binding intensity (ln) |
| --- | --- |
| AAATATAAAAAATATACACACATATATAATATATAT [CACACA_site2963] | 9.55 |
| AGTATACACAGACACACACACACATATATATATATA [CACACA_site8510] | 10.2 |
| GCAACAAAAAATCAGACATGCATTTTAAAATGAATA [TGCATGCA_site846] | 9.14 |
| TGTTTGTAATTATGTATGCACTTTTTTGTATGTGTG [GTGCAC_site9668] | 9.58 |
| TTCATTAAAACGAATACACACATAAATATATAAAAG [CACACA_site4824] | 9.62 |
| TATATATAGAAACACACACACACACCCAAGCGTAGC [CACACA_site63] | 10.2 |
| TAAATAAGCACATACACACATACATACATACATAAA [CACACA_site4017] | 9.87 |
| AATACAATATAGTGAAAAATAATTAAATACAATAAG [XGTACX_negctrl_site161] | 9.6 |
| AACATATACACGAACACACACACATATATATATATA [CACACA_site502] | 10.1 |
| TTTTTTATTTTAATGTATTATTTTTATGTAATATAT [GTGCAC_negctrl_site391] | 9.23 |
| AATATAAATAAAAACACACACACACGGATATTTATA [CACACA_site7134] | 10.3 |
| TATAAAAGGAAACACACACACATATATATATATATA [CACACA_site939] | 9.74 |
| AAAAATATAAACTGCACACACAAAAAAAAAAGAGAA [CACACA_site1367] | 10.1 |
| ATATATATTTATATATGTACATATTTTTGTGTATTT [XGTACX_site1183] | 9.55 |
| ATTTTTTGGAAAAGAAGTACAATGGATTTATACGTT [XGTACX_site891] | 9.09 |
| TACAGATAAAAGTACACACACACACCGATATATATA [CACACA_site4675] | 10.2 |
| TACATACATAAACACACACACACATATATATATATA [CACACA_site8953] | 10.1 |
| CACAAAAATAAACACACACACATATATATTTATTAT [CACACA_site5923] | 10.2 |
| CATATAAAAATGTGCACACACACACCGATATATATT [CACACA_site4940] | 10.1 |
| ATATAAATAATATAAATACACACTAAAAAAAATATA [CACACA_site542] | 9.69 |
